Source: PubChem
C diff HTS: C. difficile growth inhibitors, primary screen, HTS | growth activity, negative = inhibition, % at 16 µg/mL (by protocol) | Clostridium difficile clinical isolate growth, OD600, 24 h; stronger effect = lower value | 0.25% of 86,000 active | AID 1259249, 2017;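 active means mean growth activity at or below -80% and every replicate also at or below -80%; inconclusive means mean at or below -80% but some replicate above -80%; inactive means mean growth activity above -80%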
Pf Dd2 growth: P. falciparum Dd2 growth inhibitors, primary screen, SYBR Green fluorescence, single dose replicates | 72 h; stronger effect = lower value | activity change, % at 10 µM | 2.3% of 94,000 active | AID 1159554, 2015; in the data active means activity change below about -80%; inconclusive means no clear call, values can overlap the other calls
T cruzi growth-1: T. cruzi intracellular proliferation inhibitors, primary screen, cell-based, beta-gal Tulahuen parasites, NIH3T3 host, luminescence | T. cruzi beta-gal in NIH3T3, GalScreen luminescence, 90 h | inhibition, % at 8.34 µM | 5.9% of 77,000 active;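 active means mean inhibition above about 93%, with at least 55% of replicates each passing it, limit read from the data, passing the limit was not always enough; inconclusive means only one of those two conditions holds; inactive means neither condition holds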
T cruzi growth-2: T. cruzi intracellular proliferation inhibitors, confirmation, cell-based, NIH3T3 host, beta-gal parasite, luminescence, cherry-pick. shares compounds with T cruzi growth-1. T. cruzi beta-gal in NIH3T3, GalScreen luminescence, 90 h. inhibition, % at 8.35 µM. 72% of 5,600 active. AID 651739, 2012;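 active means mean replicate inhibition above about 95% and at least 55% of replicates individually reaching it, limit read from the data; inconclusive means only one of the two criteria is met; inactive means neither criterion is met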
T cruzi growth-3: inhibitors of intracellular T. cruzi replication, confirmation, NIH3T3 host cells, beta-gal parasites, cherry-pick, set 2. inhibition, % at 2.09 µM. AID 651740, 2012. T. cruzi beta-gal in NIH3T3, GalScreen luminescence, 90 h. shares compounds with T cruzi growth-1. 21% of 5,600 active;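 active means mean inhibition above about 95%, with at least 55% of replicates also reaching it, limit read from the data; inconclusive means meets just one of the two conditions; inactive means meets neither condition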
NIH3T3 tox: cytotoxicity in mouse NIH/3T3 fibroblasts, confirmation, cytotoxicity control for T. cruzi proliferation inhibitor project, cell-based, cherry-pick, single point | cytotoxicity (signal decrease), % at 8.35 µM | NIH/3T3 viability, CellTiter-Glo ATP luminescence, 90 h | shares compounds with T cruzi growth-1 | 14% of 5,600 active;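 active means mean signal decrease across replicates above about 35% based on untreated-well scatter, with enough replicates individually passing, limit read from the data; inconclusive means no rule stated though some were filed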
NIH3T3 tox 2: NIH/3T3 fibroblast cytotoxicity, confirmation, cytotoxicity control, cell-based, cherry-pick, single point, set 2; 56% of 5,600 active; NIH/3T3 viability, CellTiter-Glo ATP luminescence, 90 h; inhibition, % at 24.9 µM; shares compounds with T cruzi growth-1;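 active means mean loss of cell viability signal at or above a set limit, and enough replicates individually reaching it; inconclusive means meets only the mean limit or only the replicate share; inactive means meets neither condition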
Numbers stand for hits; - = inactive; ? = inconclusive; . = no result shown. This is a sample that favours compounds with a hit; in the whole collection about 6.7% have one here.

SMILES	C diff HTS	Pf Dd2 growth	T cruzi growth-1	T cruzi growth-2	T cruzi growth-3	NIH3T3 tox	NIH3T3 tox 2
CCC(=O)N1CCC2(CC1)CN(C(=O)Nc1ccccc1F)[C@H](CO)c1[nH]c3cc(OC)ccc3c12	.	-	.	.	.	.	.
COc1ccc(C#Cc2ccc3c(c2)[C@@H]2[C@@H](CCN2C(=O)c2ccccc2F)[C@@H](CO)N3)cc1	-	-	106.0	102.2	-	-	-
CCCC#Cc1ccc2c(c1)O[C@H](CN(C)S(=O)(=O)c1cccc(OC)c1)[C@@H](C)CN([C@@H](C)CO)S2(=O)=O	.	-	.	.	.	.	.
CCCNC(=O)N1CCC2(CC1)CN(C(C)=O)[C@@H](CO)c1c2c2ccc(OC)cc2n1C	.	-	.	.	.	.	.
O=C(C[C@@H]1C=C[C@H](NS(=O)(=O)c2ccc(F)cc2)[C@@H](CO)O1)NCc1ccccc1F	-	-	.	.	.	.	.
Cc1noc(C)c1S(=O)(=O)Nc1ccc2c(c1)C(=O)N([C@H](C)CO)C[C@H](C)[C@H](CN(C)Cc1ccc(C(=O)Nc3ccccc3N)cc1)O2	-	-	.	.	.	.	.
C[C@@H]1CCCCO[C@@H](CN(C)C(=O)C2CCCCC2)[C@@H](C)CN([C@@H](C)CO)C(=O)c2cc(NC(=O)NC3CCCCC3)ccc2O1	-	-	-	.	.	.	.
O=C(C[C@H]1CC[C@H]2[C@@H](COC[C@@H](O)CN2Cc2ccc(Oc3ccccc3)cc2)O1)N1CCN(c2ccccc2)CC1	-	-	127	101	-	-	104
CCC(=O)N[C@@H]1CC[C@@H](CCNS(=O)(=O)c2ccc(Cl)cc2)O[C@H]1CO	-	-	.	.	.	.	.
COc1ccccc1-c1ccc([C@@H]2[C@H](C#N)N(C(=O)CN(C)C)[C@H]2CO)cc1	-	-	-	.	.	.	.
CCCNC(=O)NC[C@H]1CC[C@@H]2[C@@H](CN2S(=O)(=O)c2ccccc2[N+](=O)[O-])O1	-	-	.	.	.	.	.
CC(C)NC(=O)N1CCCCN2[C@@H](CO)[C@@H](c3ccc(C#CC4CC4)cc3)[C@@H]2C1	-	-	106.9	110.8	-	-	48.7
COc1ccccc1CNC(=O)C[C@@H]1C[C@@H]2c3cc(NC(=O)C4CCC4)ccc3O[C@@H]2[C@@H](CO)O1	-	-	-	.	.	.	.
CC(C)c1cn(CC[C@@H]2CC[C@H](NC(=O)C3CC3)[C@@H](CO)O2)nn1	.	-	-	.	.	.	.
COc1ccc2c3c([nH]c2c1)[C@@H](CO)N(Cc1ccccn1)CC31CN(C(C)=O)C1	.	-	.	.	.	.	.
O=C(Nc1ccccc1)N1CCCCN2[C@H](CO)[C@H](c3ccc(-c4ccncc4)cc3)[C@H]2C1	-	-	96	-	-	-	-
C[C@@H]1CN([C@H](C)CO)C(=O)c2cccc(NC(=O)Nc3ccc4c(c3)OCO4)c2O[C@@H]1CN(C)Cc1ccc(Cl)c(Cl)c1	.	-	-	.	.	.	.
OC[C@@H]1Nc2ccc(-c3cccc(F)c3)cc2[C@H]2[C@@H]1CCN2Cc1ccc(F)cc1	-	-	103	108	115	-	103
C/C=C/c1cnc2c(c1)C(=O)N([C@H](C)CO)C[C@@H](C)[C@H](CN(C)Cc1ccccc1F)O2	-	-	.	.	.	.	.
C[C@H](CO)N1C[C@H](C)[C@@H](CN(C)S(=O)(=O)c2ccc(F)cc2)OCCCC[C@H](C)Oc2ccc(NS(=O)(=O)c3cccs3)cc2C1=O	-	-	-	.	.	.	.
N#C[C@@H]1[C@@H](c2ccc(C3=CCCCC3)cc2)[C@@H](CO)N1C(=O)c1ccccn1	-	-	102	-	-	-	-
CN1c2ccc(-c3ccc(F)cc3)cc2[C@@H]2[C@@H](CCN2C(=O)Cc2ccccn2)[C@H]1CO	-	-	-	.	.	.	.
C[C@H](CO)N1C[C@H](C)[C@H](CN(C)Cc2ccc(-c3ccccc3)cc2)Oc2ccc(NS(=O)(=O)c3ccc(F)cc3)cc2C1=O	-	-	-	.	.	.	.
CCC(=O)N(C)C[C@H]1Oc2cc(C#CC(C)C)ccc2S(=O)(=O)N([C@@H](C)CO)C[C@@H]1C	-	-	-	.	.	.	.
C[C@H]1CCCCO[C@H](CN(C)S(=O)(=O)c2cccs2)[C@@H](C)CN([C@@H](C)CO)C(=O)c2cc(NC(=O)Nc3ccc(F)cc3)ccc2O1	-	-	97	104	-	-	-
SMILES	C diff HTS	Pf Dd2 growth	T cruzi growth-1	T cruzi growth-2	T cruzi growth-3	NIH3T3 tox	NIH3T3 tox 2
Cc1ccc(S(=O)(=O)Nc2ccc3c(c2)C(=O)N([C@H](C)CO)C[C@H](C)[C@H](CN(C)S(=O)(=O)c2ccc(Cl)cc2)OCCCC[C@H](C)O3)cc1	-	-	112	100	107	-	-
CC(=O)N1CC2(C1)[C@@H](c1ccc(-c3cccc(F)c3)cc1)[C@@H](CO)N2CC1CCOCC1	-	-	.	.	.	.	.
O=C(Nc1ccc(C(F)(F)F)cc1)Nc1ccc2c(c1)[C@H]1C[C@@H](CC(=O)N3CCc4ccccc4C3)O[C@H](CO)[C@H]1O2	-	-	?	-	112	-	40
C[C@@H]1CN([C@@H](C)CO)C(=O)c2cc(NC(=O)NC3CCCCC3)ccc2O[C@@H](C)CCCCO[C@@H]1CN(C)C(=O)Nc1ccc2c(c1)OCO2	-	-	-	.	.	.	.
CO[C@@H]1CN(C)C(=O)c2cc(NS(C)(=O)=O)ccc2OC[C@@H](C)N(Cc2ccccc2)C[C@@H]1C	.	-	-	.	.	.	.
COc1cccc(C#Cc2ccc3c(c2)O[C@@H](CN(C)S(=O)(=O)c2ccccc2F)[C@H](C)CN([C@@H](C)CO)S3(=O)=O)c1	-	-	123	109	98	-	42
COc1cccc(-c2ccc3c(c2)[C@@H]2[C@@H](CCN2C(=O)c2cnccn2)[C@@H](CO)N3)c1	-	-	-	.	.	.	.
C[C@H](CO)N1C[C@H](C)[C@@H](CN(C)Cc2cccnc2)Oc2cc(-c3ccncc3)ccc2S1(=O)=O	-	-	-	.	.	.	.
C[C@H](O)C#Cc1ccc([C@H]2[C@@H](CO)N3CCCCN(C(=O)Nc4ccccc4)C[C@H]23)cc1	-	-	108.7	-	-	-	-
COc1ccc2c3c([nH]c2c1)[C@H](CO)N(C(C)=O)CC31CCN(Cc2ccccc2Cl)CC1	-	-	.	.	.	.	.
Cc1ccc(S(=O)(=O)N(C)C[C@@H]2Oc3ccc(NS(C)(=O)=O)cc3C(=O)N([C@H](C)CO)C[C@@H]2C)cc1	-	-	-	.	.	.	.
